# Measurements as given in PubChem BioAssay (NCI).
# The panel holds about 83,000 compounds, 20% with a hit somewhere; the sample as a whole holds those more often.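 Step 1: grow cells in 96-well plates. Step 2: add test compound at a single concentration. Step 3: incubate 48 h. Step 4: record percent growth.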 Calls of active or inactive are those of the source.
# System: HOP-92 NSCLC
# Test: NCI-60 one-dose screen, 48 h (100 = growth as untreated, 0 = no growth, -100 = all killed)
# Settings: 10 µM
# Experimental: Growth inhibition of the HOP-92 human Non-Small Cell Lung tumor cell line is measured as a screen for anti-cancer activity. Cells are grown in 96 well plates and exposed to the test compound for 48 hours. Compounds are tested at a single concentration, which is 10^-5 M for most compounds. The reported endpoint is percent growth (GI% or GIPRCNT), where numbers from 0 - 100% represent growth inhibition, and numbers from -100% - 0 represent cell death. For example, a value of 40 represents 60% growth inhibition. A value of 0 means no net growth occurred over the course of the experiment. A value of -40 indicates 40% of cells at the beginning of the experiment died by the end of the experiment. A value of -100 means all cells are dead at the end of the experiment.
# NCI-60 Human Tumor Cell Lines Screen was performed using the standard one-dose NCI protocol, which is described in more detail at https://dtp.cancer.gov/discovery_development/nci-60/default.htm.
# Compounds with GIPRCNT values below 10 were considered active. Activity score was based on GIPRCNT using the following formula: […]
# Score is 0 for GIPRCNT values of 100 or above, 50 for GIPRCNT values of 0, and 100 for GIPRCNT values of -100.
row,Compound,growth
1,CCCNC(=O)Oc1ccc(/C(=C(/CC)Cc2ccccc2)c2ccc(OCCN(CC)CC)cc2)cc1,55.7% (inactive)
2,NC(=O)c1c(Nc2ccccc2)nn2cc(-c3nc4ccccc4s3)c(N)nc12,93.2% (inactive)
3,CC(=O)N1N=C(c2ccc(Cl)cc2)CC1c1cn(-c2ccccc2)nc1-c1ccc([N+](=O)[O-])cc1 (stereo not given),117% (inactive)
4,O=C1N/C(=N\c2nnc(-c3ccc(O)cc3)s2)S/C1=C\c1ccccc1O,81.7% (inactive)
5,Clc1ccc(N/N=C/c2ccccn2)nc1,39.7% (inactive)
6,CC(C)CSc1nc(-c2ccc(F)cc2)c(C#N)c(N2CCCCC2)n1,97.5% (inactive)
7,COc1nc(OC)nc(-c2cc(-c3cc(OC)c(OC)c(OC)c3)no2)n1,95.4% (inactive)
8,O=S(=O)(O)CCI,103% (inactive)
9,Oc1ccccc1/C=N/N=C/c1c(O)ccc2ccccc12,66.9% (inactive)
10,CCN(CC)CCCC(C)Nc1c(C)cnc2cc(Cl)c(C)cc12 (stereo not given),70.4% (inactive)
11,CC(O)C(N)=O (stereo not given),101% (inactive)
12,N=C(N)c1ccc(-c2ccc(-c3ccc(F)cc3)s2)cc1,-86.2% (active)
13,N=c1c2c(=O)n3c(nc2nc2sc4ccc(Cl)cc4n12)-c1ccccc1Sc1ccccc1-3,6.89% (active)
14,CC1(C)CC(=O)C2=C(C1)Oc1nc(N)c(C#N)c(N)c1C2c1ccc(F)cc1 (stereo not given),76.4% (inactive)
15,CC(=O)OCC1O[C@@H](OC(C)=O)[C@@H](NC(=O)NS(=O)(=O)c2ccccc2)C(OC(C)=O)[C@@H]1OC(C)=O (stereo not given in full),97.9% (inactive)
16,CCOC(=O)c1ccc2n1CCCc1cnc(NC(C)=O)nc1-2,82.2% (inactive)
17,COc1ccc(/C=C2\SC(=O)N(Cc3cc(=O)oc4ccc(OC)cc34)C2=O)cc1,86% (inactive)
18,CCCCCSc1ccc2nc(NC(=O)OCC)sc2c1,31.7% (inactive)
19,COc1cc(-c2cc3cnccc3c3nc(N)c4ccncc4c23)cc(OC)c1OC,-0.882% (active)
20,C/C=C(/C)C(=O)OC1C=C(CO)C(=O)C(OC(=O)C(C)(O)C(C)Cl)C1C(C)C (stereo not given),-50.2% (active)

row,Compound,growth
1,COc1nc(OC)nc(-c2cc(C(=O)c3ccc(Br)cc3)n3cc(C)cc(C)c23)n1,33.9% (inactive)
2,CSC1=Nc2c(c(C)c(-c3ccccc3)n2CCCCl)C2=NC(=O)CN12,64.7% (inactive)
3,Ic1ccc(SSc2ccc(I)cc2)cc1,90.7% (inactive)
4,Cc1c(Cc2ccccc2)c(=O)oc2c(C)c(OCC(=O)n3nc(C#N)cc3N)ccc12,89.1% (inactive)
5,CCOC(=O)CCCCCCCCC(=O)OCC,98.6% (inactive)
6,COc1ccc2oc(=O)cc(CN3C(=O)S/C(=C\c4ccc(Cl)cc4)C3=O)c2c1,86.5% (inactive)
7,CC(=O)Nc1nc(C)c(C(=O)NNC(=O)Nc2ccccc2)s1,60.6% (inactive)
8,CCOC(=O)C1=C(C(F)(F)F)NC(=O)NC1CN1C(=O)c2ccccc2C1=O (stereo not given),60.8% (inactive)
9,O=C(NCCNCCO)c1cc([N+](=O)[O-])cc([N+](=O)[O-])c1O,93.9% (inactive)
10,CCCC(=O)Nc1ccccc1C(=O)O,95.7% (inactive)
11,COC(=O)/C=C/c1cc(O)c2oc(-c3ccc(O)c(O)c3)c(C(=O)OC)c2c1,56.1% (inactive)
12,CCN(CC)c1ccc2nc3ccc(N=Nc4ccc(O)cc4)cc3[n+](-c3ccccc3)c2c1,88.4% (inactive)
13,CC[C@H](Nc1ncnc2nc[nH]c12)c1nc2cccc(NCc3ccc(C(=O)NO)nc3)c2c(=O)n1-c1ccccc1,23.2% (inactive)
14,COc1cccc2c1nc1cccc(OC)c1[n+]2[O-],31.4% (inactive)
15,O=C1C(Cl)=C(Nc2ccc(Nc3ccccc3)c(NC3=C(Cl)C(=O)c4ccccc4C3=O)c2)C(=O)c2ccccc21,45.3% (inactive)
16,Cc1nc(N)sc1C(=O)NCCO,-17.9% (active)
17,CCCCCCCCCCCCCCCCCC1=NCCN1CCNC(C)=O,62.1% (inactive)
18,Clc1ccc(N/N=C(/c2ccccc2)c2ccccn2)nc1,51% (inactive)
19,C/C(=N\Nc1ccc(Cl)cn1)c1ccc2ccccc2n1,34.4% (inactive)
20,O=C1c2cc([N+](=O)[O-])ccc2-c2cc(Cl)c(NC(=O)C(F)(F)F)cc21,99.4% (inactive)
